Test results as given in PubChem BioAssay AID588436 (Broad Institute, 2011).
In all, about 350,000 compounds went through this assay and about 550 (0.16%) were called active. The entries come from a sample that favours actives as a whole. A number with no mark means an inactive call. Rule as the data show it: active = activation mostly above about 9.7% (no sharp cut-off); inconclusive = no clear call, values can overlap the other calls; inactive = mostly below about 3.7%.

assay: induces V. cholerae light production without autoinducers, primary screen, BH1578 luxS cqsA deficient, single point (AID 588436); conditions: V. cholerae BH1578 lux reporter, luminescence, 6 h, at 18.7 µM; active compounds read high

| SMILES | activation |
| --- | --- |
| Fc1c(F)c(C(F)(F)F)c(F)c(F)c1N1CCN(c2ccc3nnc(C(F)(F)F)n3n2)CC1 | 0.463% |
| CCNC(=O)CCc1nc(-c2ccc(C(C)(C)C)cc2)no1 | inactive |
| Cc1cc(NC(=O)CN2CCC(O)(c3cccc(F)c3)CC2)no1 | -11.8% |
| CCCCC(=O)Nc1ccccc1N1CCN(c2ccc(F)cc2)CC1 | inactive |
| N#Cc1c(C(F)(F)F)cc(-c2ccccc2)nc1SCC(=O)N1CCOCC1 | -0.279% |
| Cc1ccc(Cl)cc1NC(=O)C1CCCN(c2cnccn2)C1 (stereo not given) | -2.5% |
| O=c1cc(CO)oc(C(Nc2cccc([N+](=O)[O-])c2)c2ccccn2)c1O (stereo not given) | -0.237% |
| COC(=O)c1ccc(N(CC(=O)NC2CCCC2)C(=O)CNC(=O)c2ccco2)cc1 | -0.813% |
| CNc1cncc(-c2cccc(C(=O)N3CCOCC3)c2)n1 | 3.33% |
| COCCNc1ncnc2c1ncn2[C@H]1CN(CCN2CCOCC2)C[C@@H](CO)O1 | -0.715% |
| O=C(C1CC(=O)N(c2ccc(F)cc2)C1)N1CCN(c2ccccc2)CC1 (stereo not given) | -0.28% |
| CC(NCc1cccs1)C(=O)Nc1cc(Cl)cc(Cl)c1 (stereo not given) | -0.542% |
| Cn1ccc(=Nc2ccc(NC(=O)c3ccc(N=c4ccn(C)c5ccc([N+](=O)[O-])cc45)cc3)cc2)cc1 | 52.2% (active) |
| Oc1ccc(CNc2ccccc2O)cc1 | -0.266% |
| CCOc1ccc(S(=O)(=O)N/N=C(\C)c2ccc(Cl)c(Cl)c2Cl)cc1 | inactive |
| COc1ccc(OCc2cn3c(C)cc(C)nc3n2)cc1 | 126% (active) |
| COc1ccccc1C(=O)NC(=O)COC(=O)C1CC1 | 0.621% |
| CS(=O)(=O)N1CCC(C(=O)N2CCN(c3ccccc3)CC2)CC1 | inactive |

| SMILES | activation |
| --- | --- |
| O=C(c1cccs1)n1nc(NCc2ccccc2)nc1NCc1ccccc1 | -0.325% |
| O=C(Cc1ccc([N+](=O)[O-])cc1)Nc1ccc(C(=O)N2CCOCC2)cc1 | inactive |
| O=[N+]([O-])c1cnc2ccc3ccccc3c2c1 | 31.2% (active) |
| Cc1ccc(-c2nc(CS(=O)(=O)CC(=O)NCc3ccc4c(c3)OCO4)c(C)o2)cc1 | -0.345% |
| CCCn1nnnc1NCc1ccc(OC)cc1 | 495% (active) |
| COC(=O)C1=C(C)NC(=O)NC1/C=C/c1ccccc1 (stereo not given) | 33.3% (active) |
| COc1ccc(-n2ncc3c2CC(C)(C)CC3NC(=O)CCc2c(C)noc2C)cc1 (stereo not given) | -0.606% |
| COc1ccc(Cl)cc1NC(=O)COc1ccc2c(c1)OCO2 | -2.78% |
| COc1ccc2ccccc2c1CNc1nnnn1C | inactive |
| CC(C)CC(N=C1NC(C)(C)Cc2ccccc21)C(=O)O (stereo not given) | -0.478% |
| Cc1ccnc(NC(=O)CCC(=O)N(CC(=O)NCc2ccccc2)Cc2ccco2)c1 | -0.537% |
| CC(C)CNC(=O)COC(=O)/C=C/c1ccco1 | 180% (active) |
| COc1ccc(Cl)cc1NC(=O)COC(=O)c1ccc(Br)o1 | 78.5% (active) |
| CCN(CC(=O)Nc1ccccc1C(F)(F)F)C(=O)CSCc1c(C)noc1C | inactive |
| CCN(CC(=O)NCC(=O)Nc1cccc(C)c1C)Cc1ccccc1 | inactive |
| CCCC(=O)n1nc(NCc2ccc(OC)cc2)nc1NCc1ccc(OC)cc1 | inactive |
| NC(=O)C1CC=CCC1C(=O)OCC(Cl)=C(Cl)Cl (stereo not given) | -0.395% |
